MARV entry inh: inhibitors of Marburg virus binding or cell entry; AID 540276; Potency, µM (highest dose often 37.8 µM), most hits filed as inhibitors; Marburg virus pseudotyped entry inhibition, cell reporter; 300,000 compounds, 1.8% hits; calls by dose curve; tested in HEK293 cells
Lassa entry inh: Lassa virus entry inhibition; Lassa virus pseudotype entry inhibition, cell reporter; Potency, µM (doses to about 37.9 µM), hits mostly inhibitors; 300,000 compounds, 1.2% hits; AID 540256; calls by dose curve; tested in HEK293 cells; note: nearly all actives have a fitted effect of over 50% in size
HCV inhibitor: blocks hepatitis C virus; 340,000 compounds, 3.4% hits; Huh7.5.1 HCVcc-Cre infection, luciferase reporter, 44 h; Potency, µM (top dose mostly 41.8 µM), usual class: inhibitors; active = well fitted inhibition curve with a large enough effect; inconclusive = small, poorly fitted or top-dose-only effect, or another doubt; inactive = no such curve, though single readings can be large or run the other way
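Infectious HCV cell culture screen: compound-treated cells (1,000/well, pre-plated 4 h) are infected with HCVcc-Cre at roughly 0.5 moi and grown 44 h. Infection is quantified by luciferase signal after 15 min substrate incubation at room temperature.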
Shiga inhibitor: blocks Shiga toxin action in Vero cells; Vero cells, Shiga toxin protein synthesis inhibition reporter; inhibition, % at 38.7 µM; 290,000 compounds, 9.2% hits; AID 2315; in the data active = inhibition mostly above about 28%, no sharp cut-off; inactive = mostly below about 43%
FMDV inh: foot and mouth disease virus antiviral activity | 410,000 compounds, 1.2% hits | Potency, µM (top dose mostly 57.9 µM), most hits filed as inhibitors | FMDV antiviral cell-based qHTS; calls by dose curve; tested in HEK293T cells; note: read-out not given here; nearly all actives have a fitted effect of over 45% in size
Cycloheximide cs: counter-screen hit for Shiga toxin inhibitors, cycloheximide | 300,000 compounds, 12% hits | max response, % | AID 2314 | cell reporter, cycloheximide protein synthesis inhibition counterscreen; in the data active = max response mostly above about 13%, no sharp cut-off; inactive = mostly below about 14%; note: read at 38.3 µM for the half of the compounds with a filed dose
Each line names hits and unclear results; the compound was inactive in the other large screens. Shown are actives, neighbours in structure and some others; about 13% of the full set was active somewhere.

CC(=O)Nc1sc2c(c1C#N)CCN(Cc1ccccc1)C2	none (no result: MARV entry inh, Lassa entry inh)
COc1ccc(NC(=O)CN2CCCC2c2cccs2)cc1S(=O)(=O)N1CCCCC1 (centres undefined)	HCV inhibitor inconclusive, FMDV inh 39.8µM (no result: MARV entry inh, Lassa entry inh, Shiga inhibitor, Cycloheximide cs)
CS(=O)(=O)NCc1ccc(C(=O)NCCOc2ccccc2)cc1	MARV entry inh inconclusive, Shiga inhibitor 63, Cycloheximide cs 50
O=C(O)CSCC(=O)Nc1ccc(C(=O)O)cc1	none
CN1CCCC1CCNS(=O)(=O)c1ccc(Br)cc1 (centres undefined)	MARV entry inh inconclusive, HCV inhibitor 10µM
O=C(NCCc1ccccc1)c1cccc(NC(=O)C2CC2)c1	Lassa entry inh inconclusive, HCV inhibitor 0.56µM (no result: MARV entry inh, Shiga inhibitor, Cycloheximide cs)
Cc1[nH]n(-c2ccccc2)c(=O)c1C=NC1CCCCC1	Shiga inhibitor 48.9, Cycloheximide cs 14.0 (no result: MARV entry inh, Lassa entry inh)
CCOc1ccc(Nc2ccc([N+](=O)[O-])c3nonc23)cc1	Shiga inhibitor 56, Cycloheximide cs 33 (no result: MARV entry inh, Lassa entry inh)
COc1ccc(NC(=O)c2ccccc2)c([N+](=O)[O-])c1	HCV inhibitor inconclusive, Shiga inhibitor 74.2, Cycloheximide cs 32.2
COc1cccc2cc(C(=O)NCc3ccc(C)cc3)c(=O)oc12	none
COCCNC(=O)[C@H]1N2C(=O)c3c(ccc(OC)c3OC)C2SC1(C)C (some centres undefined)	none
NC(=O)COC(=O)CNC(=O)c1sc2ccccc2c1Cl	none
C/C(=N\NS(=O)(=O)c1ccccc1)c1ccc2c(c1)OCO2	Cycloheximide cs 12
Cc1ccc(S(=O)(=O)NCc2ccc(C(=O)NCCc3cccc(C)c3)cc2)cc1	none (no result: MARV entry inh, HCV inhibitor, Shiga inhibitor, Cycloheximide cs)
O=C(CSc1nc2ccccc2n1Cc1ccccc1F)NCc1ccccc1	none (no result: MARV entry inh, HCV inhibitor, Shiga inhibitor, Cycloheximide cs)
COc1ccccc1CNC(=O)C(=O)NCC1OCCN1S(=O)(=O)c1ccccc1 (centres undefined)	MARV entry inh inconclusive
Cc1cc(C)nc(N2CCN(S(=O)(=O)c3ccc(F)cc3)CC2)n1	none (no result: MARV entry inh, Lassa entry inh)
COc1ccc(C2OC3=C(Nc4cc(C)c(C)cc4N3)C2=O)cc1 (centres undefined)	Shiga inhibitor 77, Cycloheximide cs 30 (no result: MARV entry inh, Lassa entry inh)
Cc1ccc(Nc2nc3ccccc3s2)cc1	MARV entry inh inconclusive, Lassa entry inh inconclusive, Shiga inhibitor 72, Cycloheximide cs 29
CC(C)N1CCC2(CC1)Oc1ccc(Br)cc1C1CC(c3cccnc3)=NN12 (centres undefined)	Shiga inhibitor 61, Cycloheximide cs 26 (no result: MARV entry inh, Lassa entry inh)
Cc1ccc(-n2cc(C(=O)c3ccccc3O)cn2)cc1	MARV entry inh inconclusive, Lassa entry inh 3.55µM, Shiga inhibitor 61.3, Cycloheximide cs 52.6
COc1cccc(C(=O)Nc2nc(C)cs2)c1	MARV entry inh inconclusive, Lassa entry inh inconclusive, Shiga inhibitor 68, Cycloheximide cs 35
Cc1ccc(S(=O)(=O)NCC(=O)OCc2nnc(-c3ccccc3)o2)cc1C	MARV entry inh inconclusive, Cycloheximide cs 19.9
O=C1N/C(=C\c2ccc(O)cc2)C(O)=C1C=NCc1ccccc1	MARV entry inh inconclusive, Lassa entry inh inconclusive, Cycloheximide cs 16
O=C(Nc1ccc(Cl)cn1)c1ccc2[nH]c(=O)c(=O)[nH]c2c1	Cycloheximide cs 12 (no result: MARV entry inh, Lassa entry inh)
CC1CCC2(CC1)NC(=O)N(NC(=O)c1cccs1)C2=O (centres undefined)	none (no result: MARV entry inh, Lassa entry inh, Shiga inhibitor, Cycloheximide cs)
N#Cc1cc2c(nc1SCc1ccccc1)CCC2	none
O=S(=O)(NCc1ccccc1)c1ccc(S(=O)(=O)NCC2CCCO2)cc1 (centres undefined)	none
CC(=O)c1ccc(NC(=O)c2ccc(NC(=O)c3ccco3)cc2)cc1	HCV inhibitor inconclusive
CN(CC(=O)Nc1c(Cl)cccc1Cl)C(=O)c1ccccc1SCC(=O)N1CCCC1	none
CC(=O)c1ccccc1OCCCOc1cccc2cccnc12	HCV inhibitor inconclusive (no result: MARV entry inh, Lassa entry inh, Shiga inhibitor, Cycloheximide cs)
O=C(N/N=C/c1c[nH]c2ccccc12)c1cc(-c2ccc(-c3ccccc3)cc2)n[nH]1	MARV entry inh inconclusive, Shiga inhibitor 54, FMDV inh inconclusive, Cycloheximide cs 35
CCOC(=O)N1CCN(C(=O)c2cc(S(=O)(=O)N3CCc4ccccc43)ccc2OC)CC1	Lassa entry inh 1.78µM, HCV inhibitor inconclusive (no result: Shiga inhibitor, Cycloheximide cs)
CC(=O)Nc1ccc(SCc2csc(C)n2)cc1	Shiga inhibitor 47.3
CCCCOc1ccc(C(=O)NCC2(c3ccc(OC)cc3)CCOCC2)cc1	MARV entry inh inconclusive, Lassa entry inh 2.82µM
Cc1ccc(S(=O)(=O)N(C)C)cc1NC(=O)COC(=O)/C=C/c1ccc2c(c1)OCO2	MARV entry inh inconclusive, Cycloheximide cs 17
O=C(NNC(=O)C1C2C=CC(C2)C1C(=O)O)c1ccccc1O (centres undefined)	Shiga inhibitor 50, Cycloheximide cs 17
Cc1cc(C)c(NC(=O)Nc2ccc3snnc3c2)c(C)c1	MARV entry inh inconclusive (no result: HCV inhibitor, Shiga inhibitor, Cycloheximide cs)
COc1ccc(-c2cn3cccc(C)c3n2)cc1Br	MARV entry inh inconclusive, Lassa entry inh inconclusive, Shiga inhibitor 150, Cycloheximide cs 76
O=C(CSc1ccc(Cl)cc1)Nc1cc(-c2nc3ncccc3o2)ccc1Cl	none (no result: MARV entry inh, Lassa entry inh, FMDV inh)
C/C(=N\NC(=O)c1ccccc1)c1c(C)[nH]n(-c2ccccc2)c1=O	MARV entry inh inconclusive, HCV inhibitor inconclusive, Shiga inhibitor 61, Cycloheximide cs 49
Nc1nc(Nc2cccc3ccccc23)nc(C2CCCC2=O)n1 (centres undefined)	none (no result: MARV entry inh, Lassa entry inh, HCV inhibitor, FMDV inh)
COc1ccc(CCNC(=O)C2=C(C)C(=O)OC23CCCCC3)c(OC)c1OC	none (no result: HCV inhibitor, Shiga inhibitor, Cycloheximide cs)
CCc1ccc(N2CC(C(=O)Nc3ccc(F)cc3)CC2=O)cc1 (centres undefined)	none
CC(C)(O)CNC(=O)C(Cc1ccccc1)N1C(=O)c2ccccc2C1=O (centres undefined)	none (no result: MARV entry inh, Lassa entry inh)
CCOC(=O)C(=Cc1ccc(Br)cc1)C(=O)OCC	MARV entry inh inconclusive, Lassa entry inh inconclusive, HCV inhibitor inconclusive, FMDV inh 22.4µM
COC(=O)C(O)C1C(C)(C)C(OC(C)=O)C2CC3=C4CC(=O)OC(c5ccoc5)[C@]4(C)CCC3[C@@]1(C)C2=O (some centres undefined)	none (no result: MARV entry inh, Lassa entry inh, HCV inhibitor, Shiga inhibitor, Cycloheximide cs)
COc1ccc(C(=O)NCCSc2ccccc2)cc1	MARV entry inh inconclusive, Lassa entry inh inconclusive, Shiga inhibitor 20.7, Cycloheximide cs 46.2
N#CCC(=O)N/N=C\c1ccc(OC/C=C/c2ccccc2)cc1	Lassa entry inh inconclusive, Cycloheximide cs 27.4
COc1ccc(C)cc1NC(=O)C(OC(=O)CNC(=O)c1ccc(Br)cc1)c1ccccc1 (centres undefined)	HCV inhibitor inconclusive, Cycloheximide cs 12.3
N#Cc1cc2c(nc1SCC(=O)N1CCCCC1)CCCC2	Cycloheximide cs 16.7
O=C(NCCOc1ccc(Cl)cc1)c1cccc(S(=O)(=O)N2CCCC2)c1	HCV inhibitor 15.8µM, FMDV inh inconclusive (no result: MARV entry inh, Lassa entry inh, Shiga inhibitor, Cycloheximide cs)
Cc1ccccc1NC(=S)c1nc2ccccc2[nH]1	MARV entry inh inconclusive, HCV inhibitor inconclusive, Shiga inhibitor active, Cycloheximide cs 41.6
COc1ccc(OC)c(Cc2nnc(CCC(=O)N3CCCCCC3)o2)c1	MARV entry inh inconclusive
COc1ccccc1CCC(=O)N(C)CC(=O)Nc1ccc(Cl)c(C(F)(F)F)c1	Lassa entry inh inconclusive (no result: HCV inhibitor)
N/C(=N\OC(=O)c1ccc(Cl)cc1)c1[nH]ncc1Br	Shiga inhibitor 94.7, Cycloheximide cs 64.1 (no result: MARV entry inh, Lassa entry inh)
CCN(C(=O)CSc1nncs1)c1c(N)n(Cc2ccccc2)c(=O)[nH]c1=O	none

High-throughput results from PubChem.
